Assay outcomes as filed in PubChem BioAssay.
A selection: hits, their analogues and other compounds. The true share with any hit is near 2.3%.
Mcl-1 Bim block – inhibitors of Bim peptide binding to Mcl-1, primary screen, biochemical, bead-based flow cytometry, multiplex; 190,000 compounds, 0.1% hits; Bim peptide-Mcl-1 binding; inhibition, % at 10 µM; Induced myeloid leukemia cell differentiation protein Mcl-1 (Homo sapiens), Q07820; in the data active means inhibition above about 40%;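 further: 0% = no compound tracer wells and 100% = peptide blocker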
MCL1 BIM primary – inhibitors of MCL1 binding to BIM-BH3, primary screen, biochemical, fluorescence polarization; inhibition, % at 10.9 µM; 320,000 compounds, 0.68% hits; GST-MCL1 / FITC-Bim-BH3 fluorescence polarization; Induced myeloid leukemia cell differentiation protein Mcl-1 (Homo sapiens), Q07820;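 active means inhibition above the mean inhibition of all tested compounds plus 3 SD, set per campaign, cut at about 40% in these data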;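 further: 0% = DMSO wells and 100% = unlabeled Bim-BH3 peptide control; higher means more loss of mP so more displacement of Bim peptide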
Mcl1-Noxa inh – Mcl-1/Noxa binding inhibitors, primary screen, biochemical, TR-FRET, 1536-well; inhibition, % at 21.7 µM; AID 1022, 2008; 220,000 compounds, 1.5% hits; TR-FRET Mcl-1/Noxa peptide binding, 2 h; Induced myeloid leukemia cell differentiation protein Mcl-1 (Homo sapiens), Q07820;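 active means compounds that cut the protein-peptide binding signal by more than 50% relative to plate controls in a single-dose test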;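 further: His-tagged Mcl-1 with rhodamine Noxa BH3 peptide and terbium anti-His antibody; 0% = Mcl-1 plus Noxa peptide wells and 100% = peptide-only wells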
Mcl1-Bid inh – Mcl-1/Bid binding inhibitors, primary screen, biochemical, TR-FRET, 1536-well; AID 1021, 2008; TR-FRET Mcl-1/Bid-Dy647 peptide binding; 220,000 compounds, 0.97% hits; inhibition, % at 21.7 µM;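 active means compounds that cut the binding signal by more than half at the single screening dose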;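 further: His-tagged Mcl-1 with europium anti-His antibody binding Bid BH3 peptide; 0% = Mcl-1 plus peptide wells and 100% = peptide-only wells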
Bcl-xL primary – inhibitors of human Bcl-xL, primary screen, biochemical, fluorescence polarization, HTS; 320,000 compounds, 0.7% hits; inhibition, % at 10.9 µM; Bcl-2-like protein 1 (Homo sapiens), Q07817; AID 2129, 2009; GST-Bcl-xL / FITC-Bim BH3 peptide fluorescence polarization;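 active means inhibition above the mean of all tested compounds plus 3 SD, cutoff set per campaign, cut at about 30% in these data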;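 further: 0% = DMSO wells and 100% = unlabeled Bim-BH3 peptide competitor; inhibitors lower millipolarization by displacing the labeled peptide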
Target sequence (Q07817 whole entry, looked up): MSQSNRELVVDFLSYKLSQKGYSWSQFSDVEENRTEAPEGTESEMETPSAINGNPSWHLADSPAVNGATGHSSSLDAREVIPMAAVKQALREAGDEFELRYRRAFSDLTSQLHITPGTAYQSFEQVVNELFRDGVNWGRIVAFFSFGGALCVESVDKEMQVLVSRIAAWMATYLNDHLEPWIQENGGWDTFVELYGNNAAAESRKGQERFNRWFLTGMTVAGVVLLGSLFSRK
GLD-1 RNA inh – GLD-1/TGE RNA complex disruptors, primary screen, biochemical, fluorescence polarization; Female germline-specific tumor suppressor gld-1 (Caenorhabditis elegans), Q17339; inhibition, % at 5.96 µM; purified GLD-1 + fluorescein TGE RNA; 320,000 compounds, 0.44% hits;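 active means percent inhibition above a per-plate cutoff, the plate mean of test compounds plus 3 SD, cut at about 30% in these data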;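 further: 0% = DMSO wells with GLD-1 and probe and 100% = wells lacking GLD-1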
Target sequence (Q17339 whole entry, looked up): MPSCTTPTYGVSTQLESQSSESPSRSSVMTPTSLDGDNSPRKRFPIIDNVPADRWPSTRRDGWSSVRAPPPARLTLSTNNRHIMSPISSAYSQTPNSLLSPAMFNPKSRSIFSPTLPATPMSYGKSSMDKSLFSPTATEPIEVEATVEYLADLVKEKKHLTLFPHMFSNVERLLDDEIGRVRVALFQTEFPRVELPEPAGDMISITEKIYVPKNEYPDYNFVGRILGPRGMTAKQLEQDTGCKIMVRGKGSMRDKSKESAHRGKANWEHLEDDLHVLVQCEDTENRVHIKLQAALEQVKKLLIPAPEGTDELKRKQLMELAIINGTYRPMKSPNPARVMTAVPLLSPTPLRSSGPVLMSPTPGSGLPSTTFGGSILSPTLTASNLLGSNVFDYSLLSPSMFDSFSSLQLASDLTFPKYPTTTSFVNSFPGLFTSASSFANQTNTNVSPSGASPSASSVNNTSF
* = called active by the depositor; . = no result given.

SMILES | Mcl-1 Bim block | MCL1 BIM primary | Mcl1-Noxa inh | Mcl1-Bid inh | Bcl-xL primary | GLD-1 RNA inh
Cc1ccc2c(c1)C1C[N+](C)(CC(=O)Nc3ccccc3Cl)CCC1N2C(=O)c1ccccc1Cl (stereo unspecified) | . | . | . | . | . | 0.0
COc1ccc2c(c1)c1ncn(CCN3CCCC3)c(=O)c1n2C | 7.0 | 5.2 | 4.9 | -12.8 | 3.4 | 1.1
Cc1[nH]n2c(=O)c3c(nc2c1-c1ccc(F)cc1)CCCC3 | 4.0 | 1.3 | 4.0 | 80.9* | 10.2 | 3.2
O=C1C=C(NNC(=O)c2ccccc2Br)CCC1 | 0.0 | 16.9 | -2.4 | -20.8 | 12.5 | 68.6*
COc1ccccc1/C=C/C=N/NC(=O)c1ccccn1 | -5.0 | 3.4 | 11.1 | -6.6 | 4.9 | 5.2
Cc1ccc(-n2c(N)c(C(=O)Nc3c(C)n(C)n(-c4ccccc4)c3=O)c3nc4ccccc4nc32)cc1 | -34.0 | -18.0 | 31.5 | 1.6 | -6.4 | 5.5
Cc1[nH]nc(-c2ccc(OCc3cnn(-c4ccccc4)c3)cc2O)c1Oc1ccccc1F | -1.0 | -0.7 | -10.8 | 59.1* | 4.8 | 0.0
O=C(Cn1ncc(Cl)c(Cl)c1=O)N1CCN(S(=O)(=O)c2ccc3ccccc3c2)CC1 | -3.0 | -8.9 | -3.1 | -5.5 | -9.2 | 2.1
CC(C)(C)c1ccc(S(=O)(=O)N2CCN(Cc3cc4c(cc3O)OCO4)CC2)cc1 | . | -2.6 | . | . | 1.0 | 3.1
Cc1ccc(S(=O)(=O)/N=C(\CCl)N2CCOCC2)cc1 | -4.0 | 3.0 | 8.9 | 67.1* | 0.7 | 4.8
COc1cc(/C=C(\C#N)c2nc(-c3cc4ccccc4oc3=O)cs2)ccc1O | -1.0 | 3.2 | 58.8* | 63.8* | 1.6 | -6.8
COc1ccccc1CCc1nnc(CCC(=O)NCC2CCCO2)o1 (stereo unspecified) | . | 7.6 | . | . | 7.0 | 3.2
CCN(Cc1ccc2c(c1)OCCO2)C(=O)CSc1nc(C)nc2sc(C)c(C)c12 | . | -1.6 | . | . | 0.1 | -6.7
Cc1ccc(-n2nc(-c3ccco3)cc2C(=O)O)c(C)c1 | 0.0 | . | 78.6* | -41.7 | . | .
CCOc1ccccc1N(CC(=O)NCc1ccco1)C(=O)CCC(=O)Nc1nccs1 | . | -2.8 | . | . | 3.6 | -5.4
CC(C)CCNC(=O)c1c(CSc2ccc(Cl)cc2)noc1C(=O)NCc1ccccc1 | . | 9.7 | . | . | 2.6 | -5.0
O=C(CN1CCN(S(=O)(=O)c2cc(C(F)(F)F)ccc2Cl)CC1)N1CCc2ccccc2C1 | . | -5.0 | . | . | -1.2 | 4.3
COc1ccc(N)c2c1C(=O)c1ccccc1C2=O | 11.0 | 23.2 | 31.6 | -91.8 | 15.7 | 14.3
CC(=O)N1CCN(c2ccc(Nc3ncnc4c3oc3ccccc34)cc2)CC1 | 2.0 | -0.9 | 68.3* | 19.6 | 3.2 | 5.7
COc1ccccc1NS(=O)(=O)c1ccc(C(=O)NCCCN2CCCC2=O)cc1 | . | 1.8 | . | . | -5.1 | -3.2
COc1ccc(N2CCN(C(CNC(=O)c3ccco3)c3cccnc3)CC2)cc1 (stereo unspecified) | 0.0 | 2.0 | 10.7 | -18.1 | 6.5 | -7.0
Cc1c(Cc2ccccc2)c(NCCN(C)C)n2c(nc3ccccc32)c1C#N | . | 7.4 | 79.5* | -19.3 | 2.9 | 1.3
Cc1cccn2c(=O)c3cc(C(N)=S)c(=N)n(CCCOC(C)C)c3nc12 | 0.0 | 34.8 | 42.1 | -7.4 | 33.8* | -1.9
CCOC(=O)c1sc(SCC(=O)Nc2ccc(N(C)C)cc2)nc1N | -1.0 | 16.6 | 72.5* | -41.3 | 2.7 | 12.2
Clc1cncc(Cl)c1NNc1c2ccccc2nc2ccccc12 | -6.0 | 4.5 | 57.6* | -9.3 | 9.9 | 11.2
SMILES | Mcl-1 Bim block | MCL1 BIM primary | Mcl1-Noxa inh | Mcl1-Bid inh | Bcl-xL primary | GLD-1 RNA inh
Cc1ccc(C(=O)C(C)OC(=O)CNS(=O)(=O)c2ccc(C)cc2)cc1 (stereo unspecified) | . | -9.8 | . | . | -4.2 | -5.0
Cc1cc(C)c(S(=O)(=O)NC2CCN(Cc3ccccc3)CC2)c(C)c1 | . | 9.8 | -20.5 | -29.5 | 3.0 | 8.9
CCc1nc(Nc2ccc(N3CCN(C(C)=O)CC3)cc2)c2oc3ccccc3c2n1 | 0.0 | 12.4 | 84.7* | 33.2 | 5.5 | 4.4
COc1ccc(C)cc1N(C(=O)c1ccc(F)cc1)c1nc2ccccc2s1 | 0.0 | -4.3 | 2.1 | 58.9* | 4.9 | 1.7
Nc1cccc2[nH]c(C(F)(F)F)nc12 | -28.0 | 2.1 | 51.6* | 18.4 | 5.9 | -0.8
Cn1cc(CCC(=O)N2CCCC(N3CCN(c4ccccc4F)CC3)C2)cn1 (stereo unspecified) | . | 5.1 | . | . | 2.0 | 1.9
Nc1nc2ccc([N+](=O)[O-])c(N)c2s1 | 0.0 | 26.3 | 53.7* | -53.9 | 23.4 | -6.0
O=C(O)/C=C\C(=O)N1CCc2ccccc21 | -3.0 | -2.7 | 18.0 | 93.5* | -1.8 | -0.7
COc1ccc(CCNC(=O)Cc2cccc(C(F)(F)F)c2)cc1OC | . | -4.3 | . | . | -3.1 | -0.4
COc1cc(CN2CCNC(=O)C2CC(=O)NC2CCCC2)cc(OC)c1 (stereo unspecified) | . | 28.6 | . | . | 29.4 | 20.8
CC(C(=O)Nc1ccc([N+](=O)[O-])cc1)N1CCN(C/C=C/c2ccccc2)CC1 (stereo unspecified) | 41.0* | 0.0 | 12.3 | -26.2 | -1.0 | -1.7
O=C(Cc1cccs1)Nc1ccc(-c2nnn(CC(=O)N3CCOCC3)n2)cc1 | -2.0 | 37.1 | 55.7* | -35.9 | 10.0 | 1.9
COc1ccccc1CNC(=O)CNCC1CCCO1 (stereo unspecified) | 0.0 | 1.1 | 14.6 | 50.5* | 6.7 | 9.2
CC(=O)c1ccc(NC(=O)C(C)N2CCN(C/C=C/c3ccccc3)CC2)cc1 (stereo unspecified) | . | -7.8 | 9.6 | -4.1 | -1.1 | -5.3
COC(=O)C(C)Oc1cc(C)ccc1COc1ccc(-n2nc(C)n(C(F)F)c2=O)cc1 (stereo unspecified) | . | -4.4 | . | . | 4.3 | -5.8
O=C(CN1CCN(c2ccc(O)cc2)CC1)Nc1cc(S(=O)(=O)N2CCCC2)ccc1Cl | -1.0 | 21.8 | 56.9* | -90.9 | 30.1 | 1.9
O=C(NCc1nc2ccccc2[nH]1)C1=C[C@@H](c2ccc3c(c2)OCO3)C[C@@H](OCc2ccc(CO)cc2)O1 | . | . | -0.7 | -16.7 | . | .
Cc1ccc(/C=C2\SC(=S)N(CCCC(=O)NC3CCCC3)C2=O)cc1 | . | -7.3 | . | . | -10.8 | 0.3
COc1ccc2c(c1)oc(=O)c1ccccc12 | 4.0 | -0.1 | 26.9 | -11.1 | 8.9 | 11.6
Cn1c(=O)c2[nH]c(-c3ccccc3)nc2n(C)c1=O | 0.0 | . | 1.2 | 6.1 | . | .
COc1cccc(-n2nnc3c(=O)n(CC(=O)NC4CCCC4)cnc32)c1 | -3.0 | -1.5 | 52.0* | 9.5 | 1.9 | 5.5
